Consider ten compounds from PubChem BioAssay (NCI).

A short description of assay [1]: NCI Yeast Anticancer Drug Screen. Data for the rad50 strain (AID 155).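 Note: 0% = growth of vehicle-only cultures of the same strain.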 The conditions noted are these: S. cerevisiae rad50 strain growth inhibition, hits give high values. The method, boiled down: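 Growth of the mutant yeast was measured after compound exposure and referenced to vehicle-treated cultures.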
A short description of assay [2]: NCI Yeast Anticancer Drug Screen. Data for the mec2-1 strain (AID 157). The conditions noted are these: S. cerevisiae mec2-1 strain, hits give high values. The procedure, abridged:
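Each compound was tested on mec2-1 yeast, a strain altered in DNA damage repair or cell cycle control. Growth inhibition is reported relative to vehicle.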

A short description of assay [3]: NCI Yeast Anticancer Drug Screen. Data for the sgs1 mgt1 strain (AID 161).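 Note: 0% = growth of cultures given vehicle only.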 The settings on record: S. cerevisiae sgs1 mgt1 strain, hits give high values. The procedure, abridged:
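Inhibition of yeast growth, normalised to vehicle-treated controls, is reported for a strain bearing genetic alterations in DNA damage repair.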

Assay [4] in a line: NCI Yeast Anticancer Drug Screen. Data for the cln2 rad14 strain (AID 165).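 Note: 0% = growth equal to vehicle treated cultures.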 The conditions noted are these: S. cerevisiae cln2 rad14 strain, hits give high values. The method, boiled down: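 Test compounds were added to cln2 rad14 yeast cultures; inhibition of growth was then determined by comparison with vehicle treatment.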
Assay [5] is described as follows: NCI Yeast Anticancer Drug Screen. Data for the bub3 strain (AID 167). The conditions noted are these: S. cerevisiae bub3 mutant strain, hits give high values. The procedure, abridged:
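Whole-cell yeast assay. The mutant strain was incubated with compounds, and growth inhibition was determined by comparison with vehicle-treated cells.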

Assay [6] can be described thus: NCI Yeast Anticancer Drug Screen. Data for the mlh1 rad18 strain (AID 175). The conditions noted are these: S. cerevisiae mlh1 rad18 strain growth inhibition, hits give high values. The method, boiled down: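 Inhibition values reflect reduced growth of mutant yeast versus vehicle-treated controls following compound exposure; the mutations affect DNA damage repair.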

Where [7] appears, read: at 5.0 µM (retest, dose inferred, filed as 0.5).
[8] abbreviates: at 50.0 µM (retest, dose inferred, filed as 5.0).

Compounds without any hit were thinned out: in the full panel of roughly 79,000, 15% have a hit. A number with no mark means an inactive call. The source made the active and inactive calls. Cut-off read from the data, not from the text of the source: active = growth inhibition above about 70%; inactive = the rest.

Regarding `C/C(=N\NC(=S)N1CCN(Cc2ccccc2)CC1)c1ccccn1`, the growth inhibition in assay [1] (setting [7]) is 23%; in assay [1] (setting [8]) it was 76% (active); in assay [1] (at 50.0 µM) it was 90.3% (active); in assay [2] (setting [7]), 23%; in assay [2] (setting [8]) it was 85% (active); in assay [2] (at 50.0 µM) it was 88.8% (active). Also, the growth inhibition in assay [3] (setting [7]) is 12%; in assay [3] (setting [8]), 80% (active); in assay [3] (at 50.0 µM) it was 31.2%; in assay [4] (setting [7]), 8%; in assay [4] (setting [8]), 73% (active); in assay [4] (at 50.0 µM) it was -14.7%. The growth inhibition is 31% in assay [5] (setting [7]); 96% (active) in assay [5] (setting [8]); 11.7% in assay [5] (at 50.0 µM); 15% in assay [6] (setting [7]); 74% (active) in assay [6] (setting [8]); 81.6% (active) in assay [6] (at 50.0 µM).
Turning to `Clc1ccc(-c2nc3ccc(Cl)cc3[nH]2)cc1`, the growth inhibition in assay [1] (setting [7]) was -2%; in assay [1] (setting [8]) it was 90% (active); in assay [1] (at 50.0 µM) it was 76.8% (active); in assay [2] (setting [7]), -3%; in assay [2] (setting [8]), 88% (active); in assay [2] (at 50.0 µM), 86.7% (active). For the same compound, the growth inhibition in assay [3] (setting [7]) is -5%; in assay [3] (setting [8]), 93% (active); in assay [3] (at 50.0 µM) it was -30.9%; in assay [4] (setting [7]), 0%; in assay [4] (setting [8]), 92% (active); in assay [4] (at 50.0 µM) it was 84.3% (active). The growth inhibition in assay [5] (setting [7]) is 19%; in assay [5] (setting [8]) it was 96% (active); in assay [5] (at 50.0 µM), 88% (active); in assay [6] (setting [7]) it was -38%; in assay [6] (setting [8]), 54%; in assay [6] (at 50.0 µM) it was 35.3%.
As to `CCOC(=S)SCc1nc2ccccc2[nH]1`, the growth inhibition in assay [1] (setting [7]) was 9%; in assay [1] (setting [8]), 51%; in assay [1] (at 50.0 µM), 87% (active); in assay [2] (setting [7]), 3%; in assay [2] (setting [8]), 96% (active); in assay [2] (at 50.0 µM), 80.7% (active). Further, the growth inhibition in assay [3] (setting [7]) was 7%; in assay [3] (setting [8]), 15%; in assay [3] (at 50.0 µM), 82.6% (active); in assay [4] (setting [7]), 10%; in assay [4] (setting [8]), 83% (active); in assay [4] (at 50.0 µM) it was 69%. Moreover, the growth inhibition is 5% in assay [5] (setting [7]); 86% (active) in assay [5] (setting [8]); 76.8% (active) in assay [5] (at 50.0 µM); 3% in assay [6] (setting [7]); 93% (active) in assay [6] (setting [8]); 89.2% (active) in assay [6] (at 50.0 µM).
Consider `C1C2OC2C2C1C1CC2C2OC12` (stereo not given), for which the growth inhibition in assay [1] (setting [7]) was 1%; in assay [1] (setting [8]), -3%; in assay [1] (at 50.0 µM) it was 7.9%; in assay [2] (setting [7]), 0%; in assay [2] (setting [8]), -4%; in assay [2] (at 50.0 µM), -12.8%. Moreover, the growth inhibition is -3% in assay [3] (setting [7]); -15% in assay [3] (setting [8]); -2.55% in assay [3] (at 50.0 µM); 2% in assay [4] (setting [7]); 2% in assay [4] (setting [8]); 19.4% in assay [4] (at 50.0 µM). Also, the growth inhibition in assay [5] (setting [7]) is 1%; in assay [5] (setting [8]) it was 1%; in assay [5] (at 50.0 µM) it was -12.9%; in assay [6] (setting [7]), 1%; in assay [6] (setting [8]) it was -1%; in assay [6] (at 50.0 µM), -0.1%.
With `OC1C2COc3nc4ccccc4n3C(O2)C1O` (stereo not given), the growth inhibition in assay [1] (setting [7]) is -153%; in assay [1] (setting [8]), -165%; in assay [1] (at 50.0 µM), -7.3%; in assay [2] (setting [7]), -54%; in assay [2] (setting [8]) it was -57%; in assay [2] (at 50.0 µM), 5.4%. Moreover, the growth inhibition in assay [3] (setting [7]) was -58%; in assay [3] (setting [8]) it was -70%; in assay [3] (at 50.0 µM) it was -10.4%; in assay [4] (setting [7]), -60%; in assay [4] (setting [8]) it was -56%; in assay [4] (at 50.0 µM) it was 33.6%. In addition, the growth inhibition in assay [5] (setting [7]) is -69%; in assay [5] (setting [8]) it was -84%; in assay [5] (at 50.0 µM), -14.9%; in assay [6] (setting [7]), -117%; in assay [6] (setting [8]), -118%; in assay [6] (at 50.0 µM), -7.05%.
In the case of `CCN(CC)C(=S)N/N=C/c1cc([N+](=O)[O-])ccc1O`, the growth inhibition in assay [1] (setting [7]) is -21%; in assay [1] (setting [8]), 63%; in assay [1] (at 50.0 µM), 37%; in assay [2] (setting [7]), 15%; in assay [2] (setting [8]), 88% (active); in assay [2] (at 50.0 µM), 79.8% (active). Further, the growth inhibition in assay [3] (setting [7]) is 36%; in assay [3] (setting [8]) it was 87% (active); in assay [3] (at 50.0 µM), 54.4%; in assay [4] (setting [7]), -3%; in assay [4] (setting [8]), 66%; in assay [4] (at 50.0 µM), 59%. Besides, the growth inhibition was 16% in assay [5] (setting [7]); 76% (active) in assay [5] (setting [8]); 56.5% in assay [5] (at 50.0 µM); 12% in assay [6] (setting [7]); 80% (active) in assay [6] (setting [8]); 14.8% in assay [6] (at 50.0 µM).
With `Clc1ccc2nc3c(c(N4CCOCC4)c2c1)CCCC3`, the growth inhibition was 94% (active) in assay [1] (setting [7]); 97% (active) in assay [1] (setting [8]); 99% (active) in assay [1] (at 50.0 µM); 92% (active) in assay [2] (setting [7]); 99% (active) in assay [2] (setting [8]); 99.3% (active) in assay [2] (at 50.0 µM). The growth inhibition is 94% (active) in assay [3] (setting [7]); 98% (active) in assay [3] (setting [8]); 99.2% (active) in assay [3] (at 50.0 µM); 80% (active) in assay [4] (setting [7]); 99% (active) in assay [4] (setting [8]); 98.9% (active) in assay [4] (at 50.0 µM). Besides, the growth inhibition in assay [5] (setting [7]) was 53%; in assay [5] (setting [8]) it was 98% (active); in assay [5] (at 50.0 µM), 99.5% (active); in assay [6] (setting [7]), 96% (active); in assay [6] (setting [8]) it was 98% (active); in assay [6] (at 50.0 µM), 99.2% (active).
Take `Cc1ccccc1[P+](C)(c1ccccc1C)c1ccccc1C`: the growth inhibition in assay [1] (setting [7]) is 56%; in assay [1] (setting [8]) it was 85% (active); in assay [1] (at 50.0 µM) it was 81% (active); in assay [2] (setting [7]), 18%; in assay [2] (setting [8]), 78% (active); in assay [2] (at 50.0 µM), 69.7%. Also, the growth inhibition is 31% in assay [3] (setting [7]); 89% (active) in assay [3] (setting [8]); 82.2% (active) in assay [3] (at 50.0 µM); 2% in assay [4] (setting [7]); 48% in assay [4] (setting [8]); 29.1% in assay [4] (at 50.0 µM). Besides, the growth inhibition in assay [5] (setting [7]) is 27%; in assay [5] (setting [8]) it was 85% (active); in assay [5] (at 50.0 µM), 82.8% (active); in assay [6] (setting [7]), 34%; in assay [6] (setting [8]), 84% (active); in assay [6] (at 50.0 µM), 71.8% (active).
Take `Clc1ccc(N=Cc2c3ccccc3cc3ccccc23)c(Cl)c1`: the growth inhibition was 0% in assay [1] (setting [7]); -3% in assay [1] (setting [8]); 79.7% (active) in assay [1] (at 50.0 µM); 3% in assay [2] (setting [7]); 2% in assay [2] (setting [8]); 85.4% (active) in assay [2] (at 50.0 µM). The growth inhibition in assay [3] (setting [7]) is -5%; in assay [3] (setting [8]), 5%; in assay [3] (at 50.0 µM), 87.4% (active); in assay [4] (setting [7]), 15%; in assay [4] (setting [8]), 22%; in assay [4] (at 50.0 µM), 31%. The growth inhibition is 2% in assay [5] (setting [7]); 29% in assay [5] (setting [8]); 79.5% (active) in assay [5] (at 50.0 µM); -7% in assay [6] (setting [7]); 44% in assay [6] (setting [8]); 77.5% (active) in assay [6] (at 50.0 µM).
In the case of `CC12CC(Br)(Br)C(=O)C3C1CCCC32`, the growth inhibition is 51% in assay [1] (setting [7]); 31% in assay [1] (setting [8]); 48.9% in assay [1] (at 50.0 µM); 48% in assay [2] (setting [7]); 60% in assay [2] (setting [8]); 41% in assay [2] (at 50.0 µM). For the same compound, the growth inhibition in assay [3] (setting [7]) was 37%; in assay [3] (setting [8]), -38%; in assay [3] (at 50.0 µM), 86.8% (active); in assay [4] (setting [7]), 49%; in assay [4] (setting [8]) it was 35%; in assay [4] (at 50.0 µM) it was 75.7% (active). The growth inhibition in assay [5] (setting [7]) is 74% (active); in assay [5] (setting [8]), 59%; in assay [5] (at 50.0 µM), 87% (active); in assay [6] (setting [7]) it was 74% (active); in assay [6] (setting [8]) it was 79% (active); in assay [6] (at 50.0 µM), 87% (active).
